mHTT-CaM PPI inh – mHTT-calmodulin interaction abrogation. AlphaScreen His-mHTT/GST-CaM binding, luminescence. inhibition, % at 15 µM. AID 1671202. actives 3.6% (n = 190,000). P42858;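 also: 0% = both proteins with DMSO and 100% = one protein alone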
Target sequence (P42858 whole entry, looked up, stated change not applied): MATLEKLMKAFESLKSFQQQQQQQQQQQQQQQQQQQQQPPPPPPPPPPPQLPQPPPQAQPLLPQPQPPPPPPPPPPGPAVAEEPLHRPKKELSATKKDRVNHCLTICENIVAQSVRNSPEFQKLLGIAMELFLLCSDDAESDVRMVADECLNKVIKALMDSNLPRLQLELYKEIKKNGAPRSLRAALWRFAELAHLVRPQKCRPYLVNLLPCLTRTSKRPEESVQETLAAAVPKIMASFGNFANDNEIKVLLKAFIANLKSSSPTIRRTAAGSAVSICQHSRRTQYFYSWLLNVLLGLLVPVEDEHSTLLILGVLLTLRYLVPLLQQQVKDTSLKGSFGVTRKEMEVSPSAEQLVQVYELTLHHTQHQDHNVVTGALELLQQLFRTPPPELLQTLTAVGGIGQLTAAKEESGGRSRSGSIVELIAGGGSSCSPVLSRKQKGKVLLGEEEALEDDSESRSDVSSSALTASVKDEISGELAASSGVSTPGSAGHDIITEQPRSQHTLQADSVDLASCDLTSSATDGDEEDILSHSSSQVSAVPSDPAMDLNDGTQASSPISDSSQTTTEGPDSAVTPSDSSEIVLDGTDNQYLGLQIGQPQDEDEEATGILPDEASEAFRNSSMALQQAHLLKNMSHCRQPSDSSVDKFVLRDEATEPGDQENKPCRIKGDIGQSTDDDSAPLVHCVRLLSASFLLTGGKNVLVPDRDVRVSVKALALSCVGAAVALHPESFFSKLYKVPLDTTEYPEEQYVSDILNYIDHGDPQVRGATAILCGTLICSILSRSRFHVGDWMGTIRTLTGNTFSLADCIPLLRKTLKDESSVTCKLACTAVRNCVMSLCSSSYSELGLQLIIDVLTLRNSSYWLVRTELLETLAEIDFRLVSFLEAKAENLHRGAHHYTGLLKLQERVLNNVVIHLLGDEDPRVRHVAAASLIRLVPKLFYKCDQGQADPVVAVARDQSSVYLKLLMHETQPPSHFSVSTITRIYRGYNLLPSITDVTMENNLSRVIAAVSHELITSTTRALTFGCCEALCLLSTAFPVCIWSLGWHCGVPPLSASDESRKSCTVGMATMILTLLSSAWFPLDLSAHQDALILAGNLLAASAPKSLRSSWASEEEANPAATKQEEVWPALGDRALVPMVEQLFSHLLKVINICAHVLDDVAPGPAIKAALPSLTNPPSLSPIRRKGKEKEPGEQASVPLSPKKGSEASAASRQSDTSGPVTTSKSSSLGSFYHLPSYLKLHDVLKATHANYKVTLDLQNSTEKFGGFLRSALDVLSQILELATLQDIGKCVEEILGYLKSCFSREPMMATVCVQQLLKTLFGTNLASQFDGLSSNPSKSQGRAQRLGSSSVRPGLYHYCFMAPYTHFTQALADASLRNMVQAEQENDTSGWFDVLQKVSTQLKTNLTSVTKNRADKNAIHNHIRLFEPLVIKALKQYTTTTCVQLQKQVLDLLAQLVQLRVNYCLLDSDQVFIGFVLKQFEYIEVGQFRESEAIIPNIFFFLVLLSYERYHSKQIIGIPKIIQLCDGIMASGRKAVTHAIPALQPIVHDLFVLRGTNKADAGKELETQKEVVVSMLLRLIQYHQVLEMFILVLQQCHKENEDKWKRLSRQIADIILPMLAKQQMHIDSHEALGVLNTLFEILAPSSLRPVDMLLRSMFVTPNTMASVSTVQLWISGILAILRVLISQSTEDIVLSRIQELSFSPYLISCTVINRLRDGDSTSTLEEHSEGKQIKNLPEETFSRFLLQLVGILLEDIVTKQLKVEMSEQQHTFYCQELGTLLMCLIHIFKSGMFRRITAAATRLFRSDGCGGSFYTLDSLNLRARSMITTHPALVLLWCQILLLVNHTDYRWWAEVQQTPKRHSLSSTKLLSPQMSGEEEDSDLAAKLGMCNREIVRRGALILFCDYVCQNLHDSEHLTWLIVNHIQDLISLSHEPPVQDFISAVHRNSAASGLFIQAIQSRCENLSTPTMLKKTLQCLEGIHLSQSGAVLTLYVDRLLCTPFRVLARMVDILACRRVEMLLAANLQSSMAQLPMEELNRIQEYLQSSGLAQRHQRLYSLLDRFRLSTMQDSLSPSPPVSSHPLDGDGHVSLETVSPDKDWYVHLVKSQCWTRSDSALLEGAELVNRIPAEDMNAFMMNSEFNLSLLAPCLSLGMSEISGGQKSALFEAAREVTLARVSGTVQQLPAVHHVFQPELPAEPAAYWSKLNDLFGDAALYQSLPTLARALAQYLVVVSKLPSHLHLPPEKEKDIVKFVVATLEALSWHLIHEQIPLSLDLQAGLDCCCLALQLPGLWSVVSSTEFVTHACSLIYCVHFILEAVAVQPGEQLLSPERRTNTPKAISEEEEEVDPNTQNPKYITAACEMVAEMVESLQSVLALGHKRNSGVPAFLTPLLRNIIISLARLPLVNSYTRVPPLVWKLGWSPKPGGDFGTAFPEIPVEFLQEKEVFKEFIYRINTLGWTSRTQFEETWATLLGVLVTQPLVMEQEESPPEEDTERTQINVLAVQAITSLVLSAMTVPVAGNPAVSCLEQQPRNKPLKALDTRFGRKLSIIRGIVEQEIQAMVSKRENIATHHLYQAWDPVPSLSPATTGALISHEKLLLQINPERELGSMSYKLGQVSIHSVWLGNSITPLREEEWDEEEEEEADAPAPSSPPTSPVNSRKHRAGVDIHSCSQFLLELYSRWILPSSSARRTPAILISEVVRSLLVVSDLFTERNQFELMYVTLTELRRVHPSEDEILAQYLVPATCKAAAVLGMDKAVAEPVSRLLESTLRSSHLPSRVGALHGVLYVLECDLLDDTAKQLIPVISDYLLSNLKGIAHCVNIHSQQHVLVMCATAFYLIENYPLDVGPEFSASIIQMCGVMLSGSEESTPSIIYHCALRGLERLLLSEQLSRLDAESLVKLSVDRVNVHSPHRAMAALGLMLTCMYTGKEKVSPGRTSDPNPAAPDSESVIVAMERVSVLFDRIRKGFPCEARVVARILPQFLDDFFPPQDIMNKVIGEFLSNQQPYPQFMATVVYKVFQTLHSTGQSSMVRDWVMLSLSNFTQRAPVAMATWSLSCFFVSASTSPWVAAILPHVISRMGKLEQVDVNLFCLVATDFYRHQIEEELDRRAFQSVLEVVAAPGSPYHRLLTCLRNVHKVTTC
Pf apPOL inh – Pf-apPOL DNA polymerase inhibition; Recombinant Pf-apPOL, molecular beacon fluorescence, 1.5 h; AID 1794808; inhibition, % at 10 µM; actives 0.25% (n = 210,000)
* = called active by the depositor; nt = not tested or not shown; ! = a repeat was not active. This is a sample that favours compounds with a hit; in the whole collection about 3.5% have one here. Rule as the data show it: active = inhibition above about 50%; inactive = the rest.

SMILES | mHTT-CaM PPI inh | Pf apPOL inh
O=C(NC(NCc1ccco1)C(Cl)(Cl)Cl)c1ccc(Br)cc1 (centres undefined) | -6 | 1
Cc1ccc(C(c2ccc(C)o2)c2ccccc2Br)o1 | -16 | -1
Cc1ccc(-n2cnc(C(=O)NC3CCCCC3)n2)cc1 | -11 | 6
CC(=O)Nc1cc(C(=O)NC2CCCC2)c2ccc(C)nc2c1 | 100* | 16
CC(=O)N(C1=C(N(C)C)C(=O)c2ccccc2C1=O)c1cccc(Cl)c1 | 18 | -7
COc1ccc(NC(=O)N2CCCC3(C2)Nc2ccccc2NC3=NC(C)(C)C)c(C)c1 (centres undefined) | 25 | -7
COc1ccc(C(=O)NC(Nc2ccc(Br)cc2)C(Cl)(Cl)Cl)cc1 (centres undefined) | 3 | 7
CCc1ccc(NC(=O)N2CCC3(CC2)Nc2cc(F)ccc2-n2cccc23)cc1 | 72* | -3
Cc1ncsc1CN1CCC(c2nc(-c3ccccc3)no2)C1 (centres undefined) | 18 | 0
COc1ccc(C2C=C(c3cccs3)Nc3ncnn32)cc1OC (centres undefined) | 6 | -3
O=C(NC(c1cccc([N+](=O)[O-])c1)c1cc(Cl)c2cccnc2c1O)c1cccnc1 (centres undefined) | 79* | -6
CCC1=C(C)/C(=C\c2[nH]c(C)c(CC)c2C)N=C1C | 95* | -3
CCC(=O)N1N=C(CC)CC1(O)c1ccc(Br)cc1 (centres undefined) | 6 | -4
CC1CC(C)CN(S(=O)(=O)N2CCCC(C(=O)NCc3cccs3)C2)C1 (centres undefined) | -6 | -14
Cc1ccccc1Cn1cnc2c1c(=O)n(C(C)C)c(=O)n2-c1ccccc1C | 22 | -8
O=[N+]([O-])c1cc(CN2CCOCC2)c2cccnc2c1O | 100* | -60
O=C(NC1CCCCCC1)c1nc(-c2ccc(N3CCCC3)cc2)no1 | -9 | 0
Cc1ccc(C)c(-c2csc(Nc3ccc(Cl)cc3)n2)c1 | 67* | -5
CCc1ccc(CCNC(=O)O[C@@H]2C[C@H]3C[C@@H]2[C@H]2CCCCN2[C@H]3C)cc1 | 14 | -14
COc1ccc(Br)cc1[C@H]1[C@@H]2C=CCC[C@@]2(C)C(=O)N1Cc1ccccc1 | 90* | 13
COC(CN(C)C(C(=O)NC1CCCCC1)c1ccc(C)cc1)OC (centres undefined) | 5 | -7
CCOc1ccc(C=Nc2ccc(S(=O)(=O)Nc3ccccn3)cc2)cc1OCC | -1 | 6
Cn1nc(C(=O)NCc2ccccc2)c2c1CCN(C(=O)COc1ccc(Cl)cc1)C2 | 87* | -7
COc1ccc(Cl)cc1Nc1nc(-c2sc(N)nc2C)cs1 | 82* | -9
CC1CCCC(C)N1C(=C(Cl)Cl)C(=C1SCCS1)[N+](=O)[O-] (centres undefined) | 72* | -2
SMILES | mHTT-CaM PPI inh | Pf apPOL inh
Cn1cccc1C(CNC(=O)Cc1cccs1)N1CCc2ccccc2C1 (centres undefined) | 26 | -3
CC1(c2ccccc2NC(=O)c2ccccc2Br)CC1 | -16 | 9
Cc1ccc(C)c(N=Cc2cc3c(cc2[N+](=O)[O-])OCO3)c1 | 66* | nt
NC(N)=NN=C(/C=C/c1ccc([N+](=O)[O-])o1)/C=C/c1ccc([N+](=O)[O-])o1 | 100* | nt
Cc1ccc(CN2C(=O)NC3(CCN(C(=O)c4ccc(N(C)C)cc4)CC3)C2=O)cc1 | 17 | -7
CCNc1cc(N2CCCC(CCC(=O)N3CCC(C(=O)OCC)CC3)C2)ncn1 (centres undefined) | 6 | -5
Cc1cccc(N(C)C(=O)CN2C(=O)NC3(CCC(C(C)(C)C)CC3)C2=O)c1 (centres undefined) | 1 | -5
COCC(=O)Nc1ccc(Nc2ccccc2)cc1 | 47 | -13
Cn1cccc1C1CC(c2ccccc2Cl)=NN1C(=O)CN1CCCCC1 (centres undefined) | 94* | -5
O=C(NC1CCN(Cc2ccccc2)CC1)C1CCCN(c2ccncc2)C1 (centres undefined) | -1 | -5
CCOc1ccccc1NC(=O)CCc1cccc2[nH]ccc12 | 23 | -3
CCOc1ccc(-c2nc(C(=O)N3CCCC3)cs2)c(F)c1 | -1 | -3
CC(C)C(=O)NC(c1cccc([N+](=O)[O-])c1)c1ccc2cccnc2c1O (centres undefined) | 100* | 5
CCCNC(=O)c1ccc2c(c1)n(Cc1cccc(F)c1)c(=O)c1ccnn12 | -4 | 2
Cc1cccc(N2CCN(C(=O)Nc3ccccc3)C(C)C2=O)c1 (centres undefined) | -13 | -1
O=[N+]([O-])c1ccc(O)c(/C=C/c2ccc3cccc(O)c3n2)c1 | 60* | 3
COc1cccc(Nc2nc(Nc3cccc(C(C)=O)c3)nc(N3CCOCC3)n2)c1 | 30 | 3
N#Cc1ccccc1N=Cc1cc2c(cc1[N+](=O)[O-])OCO2 | 19 | -2
O=C(Nc1cccc(Cl)c1)C1CCCN(c2ncc(-c3ccccc3)cn2)C1 (centres undefined) | -10 | -1
COc1cccc(NC(=O)CN2CCN(C3c4ccccc4-c4ccccc43)CC2)c1 | 25 | 0
Cc1ccc(C(=O)Nc2c3c(nn2-c2cccc(Cl)c2)CS(=O)(=O)C3)cc1C | 13 | 0

Bioassay records as filed in PubChem.
